Screening results (PubChem)
Most compounds without a hit are left out; they make up all but 21% or so of the library.
IL1B secr inh: qHTS for Inhibitors of Inflammasome Signaling: IL-1-beta AlphaLISA Primary Screen. 360,000 tested, 4.7% active. THP-1 LPS/ATP IL-1B secretion, AlphaLISA, 16 h; hits give low values. activity change, % at 57.5 µM; in the data active means activity change below about -50%; inconclusive means mostly about -30% to -49%
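Secreted IL-1B measured by AlphaLISA bead assay after 16 h compound exposure of THP-1 cells; compounds (final up to 57.5 uM) added 1 h before LPS (250 ng/mL) and ATP (1.25 mM) stimulation; lower signal means less secretion.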
ELG1 repair inh: qHTS screen for small molecules that inhibit ELG1-dependent DNA repair in human embryonic kidney (HEK293T) cells expressing luciferase-tagged ELG1 | HEK293T ELG1-luciferase reporter, luminescence, 16 h; DNA damage induced by 5-fluorouridine | Potency, µM (series often up to 46.1 µM), for inactives: at the top dose activity change, negative = inhibition, usual class: inhibitors | 330,000 tested, 2.3% active | AID 504467, 2011; further: potency means the concentration at half of the fitted maximal effect; nearly all actives have a fitted effect of over 55% in size
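Step one: seed 2,000 cells per well. Step two: pin-transfer compound or DMSO alongside 5-fluorouridine. Step three: incubate 16 hr, 37 °C, 5% CO2. Step four: add ONE-Glo, wait 30 min, read luminescence.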
VP16 counter: VP16 counterscreen qHTS for inhibitors of ROR gamma transcriptional activity; Drosophila S2 Gal4-VP16 UAS-luciferase, luminescence, 20 h; Potency, µM (top dose mostly 53.6 µM), without a hit: at the highest dose activity, negative = inhibition, usual class: inhibitors; 310,000 tested, 3.5% active;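 further: Gal4-VP16 expression switched on by copper sulfate through the metallothionein promoter; potency means the concentration at half of the fitted maximal effect; nearly all actives have a fitted effect of over 50% in size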
TDP1 cell noCPT: qHTS for Inhibitors of human tyrosyl-DNA phosphodiesterase 1 (TDP1): qHTS in cells in absence of CPT | DT40 Tdp1-/- hTDP1 cells, no CPT, ATP luminescence, 48 h | Potency, µM (titrated, usually from 46.2 µM), without a hit: at the highest dose activity change, negative = growth inhibition, most hits filed as inhibitors | 420,000 tested, 15% active; further: potency means the concentration at half of the fitted maximal effect; nearly all actives have a fitted effect of over 55% in size
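Growth kinetics read by CellTiter-Glo luminescence after ≥48 hr at 37 °C. Cells: DT40 Tdp1-/- stably carrying human TDP1, 400 per well, compound exposure in the absence of CPT (DMSO vehicle).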
RORg inh: qHTS for inhibitors of ROR gamma transcriptional activity. Potency, µM (titrated, usually from 53.6 µM), for the others: top-dose activity change, negative = inhibition, hits mostly inhibitors. Nuclear receptor ROR-gamma (Mus musculus), P51450. 310,000 tested, 5.4% active. Drosophila S2 Gal4-RORgamma UAS-luciferase reporter, 20 h; further: potency means the concentration at half of the fitted maximal effect; nearly all actives have a fitted effect of over 60% in size
Target sequence (P51450 whole entry, looked up, the tested form may be a part): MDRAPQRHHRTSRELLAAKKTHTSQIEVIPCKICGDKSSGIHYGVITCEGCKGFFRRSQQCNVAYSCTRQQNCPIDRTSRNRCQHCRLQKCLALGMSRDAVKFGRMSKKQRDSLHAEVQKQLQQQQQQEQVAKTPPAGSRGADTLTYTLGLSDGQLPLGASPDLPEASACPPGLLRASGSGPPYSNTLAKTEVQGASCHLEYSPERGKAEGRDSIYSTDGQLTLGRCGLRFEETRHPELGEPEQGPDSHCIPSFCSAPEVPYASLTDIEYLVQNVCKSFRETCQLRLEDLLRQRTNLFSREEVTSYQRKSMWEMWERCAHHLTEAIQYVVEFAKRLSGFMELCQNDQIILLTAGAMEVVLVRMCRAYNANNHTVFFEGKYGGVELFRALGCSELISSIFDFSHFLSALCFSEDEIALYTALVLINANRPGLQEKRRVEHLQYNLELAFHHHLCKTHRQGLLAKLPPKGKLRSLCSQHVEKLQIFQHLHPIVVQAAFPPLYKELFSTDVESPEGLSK
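Stable Schneider cell line, Gal4 DNA-binding domain fused to ROR gamma, UAS-luciferase. Cmpd 1 hr RT → CuSO4 700 uM final → 20 hr RT → luciferase reagent 10 min → luminescence.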
DT40 TDP1 CPT: qHTS for Inhibitors of human tyrosyl-DNA phosphodiesterase 1 (TDP1): qHTS in cells in presence of CPT | 420,000 tested, 12% active | Potency, µM (series often up to 46.2 µM), inactives show at the top dose activity change, negative = growth inhibition, hits mostly inhibitors | chicken DT40 Tdp1-/-;hTDP1 cells + 20 nM CPT, ATP luminescence, 48 h; further: potency means the concentration at half of the fitted maximal effect; nearly all actives have a fitted effect of over 55% in size
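Chicken DT40 Tdp1-/- cells complemented with human TDP1, 400 cells/well, exposed to compounds plus 20 nM camptothecin for at least 48 h at 37 C; viability read as ATP content by CellTiter-Glo luminescence.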
Starred values were filed as active, the others as inactive; ? = inconclusive; . = not tested or not shown; ! = not active in a repeat; [ ] = remark or other dose. Unless noted, the call rests on the fitted dose curve; in most records, active means well fitted curve in the direction sought with a large enough effect; inconclusive means small, poorly fitted or top-dose-only effect, or another doubt; inactive means no such curve, though single readings can be large; an effect the other way counts as inactive or inconclusive. On the % scale 0 is the no-effect control and ±100 the full control effect.

SMILES | IL1B secr inh | ELG1 repair inh | VP16 counter | TDP1 cell noCPT | RORg inh | DT40 TDP1 CPT
Cc1nn(Cc2c(F)c(F)c(F)c(F)c2F)c(C)c1NC(=O)c1ccc(COc2ccccc2Cl)cc1 | 5.9 | 9.0% | -11.7% | 1.46µM* | 36.4% | ?
COCCn1c(SCC(=O)/C=C2\N(C)c3ccccc3C2(C)C)nnc1-c1ccncc1 | ? | 20.6µM* | ? | 23.1µM* | ? | 23.1µM*
Cc1ccc(C)c(NC(=O)COC(=O)CC2c3ccccc3CCN2S(=O)(=O)c2ccc(F)cc2)c1 (stereo unspecified) | 0.0 | ? | -10.8% | ? | 35.3% | -14.0%
CCc1nc2ccc(C(=O)N3CCN(c4ccccc4F)CC3)cc2nc1CC | -10.7 | ? | -3.1% | 5.8µM*! | 0.0% | 20.6µM*
CNC(=O)c1nn(-c2ccc(Cl)cc2)ccc1=O | -0.1 | 4.8% | -4.4% | -1.2% | -13.1% | -0.5%
CCOC(=O)c1ccc(S(=O)(=O)N2CCN(CC(O)COc3cccc(C(C)=O)c3)CC2)cc1 (stereo unspecified) | -77.6* | 13.1% | 3.8% | -5.5% | 13.0% | -10.0%
CC(=O)C1=C(c2ccc(F)cc2)N(C(C)=O)n2c(nnc2C2CCCCC2)S1 | . | . | . | 23.1µM* | . | ?
OC(CC(O)c1ccccc1)c1ccccc1 (stereo unspecified) | -1.8 | . | . | 0.9% | . | -2.1%
CN1CCN(C(=O)c2ccc(S(=O)(=O)c3ccc(Br)cc3)cc2)CC1 | 5.8 | ? | -5.7% | 18.4µM* | -2.0% | ?
Cc1cc(NC(=O)CSc2nc3cc(C(=O)NCCCOC(C)C)ccc3c(=O)n2Cc2ccco2)no1 | -17.8 | ? | -10.7% | ? | -1.4% | 18.4µM*
CC(C)Oc1ccc2c(=O)c(-c3ccccc3)coc2c1 | 0.0 | ? | ? | 18.4µM*! | -38.3% | ?
CCN1CCN(Cc2nnc(-c3ccc(C)cc3)o2)CC1 | 0.0 | 29.7% | 0.8% | 4.7% | 14.4% | -13.4%
COc1cccc(CN2CCC2(C)C(=O)Nc2cnc3ccccc3c2)c1F (stereo unspecified) | 0.0 | . | . | 18.4µM* | . | ?
Cc1ccc2nc(COc3cccc(NC(=O)COc4ccccc4F)c3)cc(=O)n2c1 | . | . | . | -13.4% | . | -19.8%
CSc1ccccc1-c1cnc2cccnn12 | -54.3* | . | . | -27.9% | . | -19.4%
Fc1ccccc1/C=N/n1c(COc2ccccc2)n[nH]c1=S | 18.0 | -21.9% | ? | -0.4% | 6.31µM* | 9.4%
COc1ccc(NC(=O)c2ccc(Cl)nc2)cc1S(=O)(=O)N1CCCCC1 | 34.6 | 23.1µM* | 0.6% | ? | -1.6% | ?
Cc1cc(C)cc(N2C(=O)N(Cc3cccc(F)c3)c3ccccc3S2(=O)=O)c1 | . | . | . | ? | . | -27.5%
Cc1nc(SCC(=O)Nc2sccc2C(N)=O)c2c(C)c(C)sc2n1 | 18.8 | . | . | ? | . | 20.6µM*
C=C1Cc2c(Cl)cc3[nH]c4c5c3c2[C@@]2(O)[C@@H]1C[C@@H]2C(C)(C)O[C@H]5[C@@H]1CC[C@@]2(O)[C@@]35O[C@@H]3[C@@H](O)[C@@H](C(=O)O)O[C@H]5CC[C@]2(C)[C@@]41C | . | . | . | 4.11µM* | . | 5.8µM*
COc1cc(NC(=O)c2sc3nc(C)nc(N4CCOCC4)c3c2C)cc(OC)c1OC | ? | ? | ? | 11.6µM* | 3.7% | 20.6µM*
CC1CCN(C(=O)c2ccc(N3C(=O)C4CCC(C)CC4C3=O)cc2)CC1 (stereo unspecified) | . | 12.5% | -5.8% | -19.9% | -19.5% | 4.6%
CCOc1ccc(CNc2cccc(SC)c2)cc1 | -10.3 | -27.1% | -14.7% | ? | 8.0% | 1.1%
Nc1ccc2nc(SCC(=O)N3CCOCC3)sc2c1 | 36.4 | ? | 19.0% | -21.3% | 26.8% | 3.3%
Cc1ccc(-c2nc(CCNC(=O)c3ccc(C)c(C)c3)cs2)cc1 | . | . | . | 16.4µM* | . | ?
SMILES | IL1B secr inh | ELG1 repair inh | VP16 counter | TDP1 cell noCPT | RORg inh | DT40 TDP1 CPT
Cc1ccc(/C=C/c2onc(C)c2S(=O)(=O)N2CCC(C(=O)NCc3ccco3)CC2)cc1 | . | . | . | -27.1% | . | -29.3%
COc1ccc(S(=O)(=O)N(CC(=O)NCC2CCCO2)Cc2ccccc2)cc1 (stereo unspecified) | -10.2 | -1.3% | -9.5% | -16.6% | -14.5% | 2.8%
Cc1cccc(NC(=O)c2onc3c2CCCC3)n1 | -3.5 | ? | 5.62µM* | ? | 2µM* | 9.2µM*
CN(C)C(=O)c1ccc(-c2nc(Nc3ccc(F)cc3)c3ccccc3n2)cc1 | . | . | 16.6% | 23.1µM* | 21.4% | ?
CCN(CC)c1nc(C)c(C(=S)Nc2cc([N+](=O)[O-])ccc2Cl)s1 | -13.6 | 1.1% | -8.2% | -18.8% | 3.16µM* | 0.6%
CCn1c2ccccc2c2cc(NC(=O)c3ccc([N+](=O)[O-])cc3)ccc21 | -9.3 | -15.5% | -8.0% | ? | 5.3% | -4.5%
O=C(Nc1ccccc1)Nc1nnc(SCc2ccc(Cl)cc2)s1 | 25.0 | 21.4% | -56.7% | -21.9% | 1.1%[10 µM] | ?
CCN(CC)c1ccc(NC(=S)NCC2CCCO2)cc1 (stereo unspecified) | 24.6 | 6.6% | 12.6µM* | ? | 14.1µM* | ?
Cc1cc2nc(NC(=O)C3(C)CCN3C(=O)C(C)C)[nH]c2cc1C (stereo unspecified) | 5.6 | . | . | -29.1% | . | -15.5%
COc1ccnc(CSC(N)=Nc2ccccc2C(F)(F)F)c1 | 3.4 | ? | -15.6% | 14.6µM* | ? | 25.9µM*
COc1ccccc1NC1=C(Cl)C(=O)N(C2CCCCC2)C1=O | -11.6 | -7.1% | -6.4% | 25.9µM* | 0.4% | 18.4µM*
CCc1cnc2c(c1SCC(=O)Nc1ccc(C)cc1C)c(=O)n(C)c(=O)n2C | . | . | . | 4.9% | . | -9.4%
